The source of these data is publication PMC7862700, “An all-to-all approach to the identification of sequence-specific readers for epigenetic DNA modifications on cytosine”.

Sequence of CRX (O43186 whole entry, the tested form may be a part): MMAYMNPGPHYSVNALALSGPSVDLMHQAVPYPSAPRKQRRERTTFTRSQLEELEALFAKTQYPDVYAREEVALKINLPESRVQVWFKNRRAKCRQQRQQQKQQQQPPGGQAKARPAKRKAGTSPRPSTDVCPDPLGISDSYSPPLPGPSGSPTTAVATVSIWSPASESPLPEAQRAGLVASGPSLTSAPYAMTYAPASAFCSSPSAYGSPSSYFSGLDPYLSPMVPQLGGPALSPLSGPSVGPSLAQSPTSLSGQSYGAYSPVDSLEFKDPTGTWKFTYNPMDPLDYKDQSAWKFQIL
Sequence of ETV1 (P50549 whole entry): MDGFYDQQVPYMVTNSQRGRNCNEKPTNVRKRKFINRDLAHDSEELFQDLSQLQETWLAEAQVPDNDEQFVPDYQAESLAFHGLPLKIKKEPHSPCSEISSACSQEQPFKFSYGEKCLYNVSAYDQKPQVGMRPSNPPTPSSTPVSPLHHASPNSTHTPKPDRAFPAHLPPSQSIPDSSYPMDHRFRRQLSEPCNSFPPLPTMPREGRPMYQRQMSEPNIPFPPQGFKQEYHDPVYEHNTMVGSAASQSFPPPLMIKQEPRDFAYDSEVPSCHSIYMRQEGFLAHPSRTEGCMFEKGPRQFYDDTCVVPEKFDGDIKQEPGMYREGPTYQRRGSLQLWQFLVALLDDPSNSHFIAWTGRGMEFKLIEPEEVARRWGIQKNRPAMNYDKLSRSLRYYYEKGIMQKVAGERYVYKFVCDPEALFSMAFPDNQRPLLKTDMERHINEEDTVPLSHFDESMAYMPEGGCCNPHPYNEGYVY

One assay has as its target CRX (Homo sapiens, UniProt O43186 1-299). The assay can be described thus: DAPPL (digital affinity profiling via proximity ligation, sequencing); 10 mM Tris-HCl pH 7.5, 50 mM NaCl, 1 mM DTT, 4% glycerol, room temperature, 30 min; GST-TFs on glutathione beads, 16-mer random dsDNA library, 0.1% formaldehyde crosslink after washing; high values mean tight binding. The note with it: protein: recombinant; tags: N-terminal GST; dsDNA, one strand shown. The gist of the method:
(§1)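 Human transcription factors fused to GST were expressed in yeast, captured on glutathione beads, given DNA barcodes and pooled with a GST-only negative control. Pools were incubated with 200 nmole of a 16-mer random double-stranded DNA library in Tris/NaCl/DTT/glycerol buffer at room temperature for 30 min. They were then washed, crosslinked with 0.1% formaldehyde, proximity-ligated (BsaI/T4 ligase, 1 h, 37 °C), PCR-amplified and sequenced on an Illumina NextSeq500. Binding signal is each 6-mer's read frequency for a factor divided by its frequency for the GST control.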
Take TTTGTG: the binding signal is 1.29 fold enrichment (6-mer frequency, TF over GST control).
Turning to AATTCA, the binding signal was 1.39 fold enrichment (6-mer frequency, TF over GST control).
Regarding TTGCTC, the binding signal was 1.17 fold enrichment (6-mer frequency, TF over GST control).
In the case of CTAAAC, the binding signal was 1.47 fold enrichment (6-mer frequency, TF over GST control).
On the same count and under the same terms, then TAGGCT, with 1.99 fold enrichment (6-mer frequency, TF over GST control); and CCTCTG, with 1.36 fold enrichment (6-mer frequency, TF over GST control); and TGTCTA, with 1.05 fold enrichment (6-mer frequency, TF over GST control).
Take TTCACC: the binding signal is 1.17 fold enrichment (6-mer frequency, TF over GST control).
Still for that read-out and setting: then ATCTAC, with 1.5 fold enrichment (6-mer frequency, TF over GST control); and CACTAT, with 1.05 fold enrichment (6-mer frequency, TF over GST control); and TAATCC, with 7.84 fold enrichment (6-mer frequency, TF over GST control).
Same read-out and setting: then AAAGAT, with 1.75 fold enrichment (6-mer frequency, TF over GST control).
Take CGTCTT: the binding signal was 1.5 fold enrichment (6-mer frequency, TF over GST control).
For the sequence ACTGAA, the binding signal was 1.04 fold enrichment (6-mer frequency, TF over GST control).
Take CTCCGC: the binding signal was 1.3 fold enrichment (6-mer frequency, TF over GST control).
Regarding CAACTC, the binding signal was 1.01 fold enrichment (6-mer frequency, TF over GST control).
Regarding TACAAT, the binding signal is 1.44 fold enrichment (6-mer frequency, TF over GST control).
For CCATCT, the binding signal was 1.28 fold enrichment (6-mer frequency, TF over GST control).
In the case of TCCCCG, the binding signal was 1.21 fold enrichment (6-mer frequency, TF over GST control).
For the sequence ACTCTA, the binding signal is 1.52 fold enrichment (6-mer frequency, TF over GST control).
As for CCCTCC, the binding signal is 1.19 fold enrichment (6-mer frequency, TF over GST control).
On to ATATTC, for which the binding signal was 1.51 fold enrichment (6-mer frequency, TF over GST control).
CGCTTA: the binding signal was 2.11 fold enrichment (6-mer frequency, TF over GST control).
Regarding ACGTTA, the binding signal is 1.17 fold enrichment (6-mer frequency, TF over GST control).
Turning to GCCTTT, the binding signal is 1.3 fold enrichment (6-mer frequency, TF over GST control).
TTCGAG: the binding signal is 1.96 fold enrichment (6-mer frequency, TF over GST control).
CTGAGC: the binding signal was 1.3 fold enrichment (6-mer frequency, TF over GST control).
Turning to AATTCT, the binding signal is 1.79 fold enrichment (6-mer frequency, TF over GST control).
On to CCTGAA, for which the binding signal was 1.22 fold enrichment (6-mer frequency, TF over GST control).
Consider TAACTT, for which the binding signal is 1.56 fold enrichment (6-mer frequency, TF over GST control).
Regarding CTCATC, the binding signal was 1.32 fold enrichment (6-mer frequency, TF over GST control).
As for TCTCAT, the binding signal is 1.36 fold enrichment (6-mer frequency, TF over GST control).
Regarding TGATGA, the binding signal was 1.24 fold enrichment (6-mer frequency, TF over GST control).
On to TTAAAT, for which the binding signal was 2.92 fold enrichment (6-mer frequency, TF over GST control).
Same read-out and setting: for TTTCAA the value was 1.34 fold enrichment (6-mer frequency, TF over GST control).
Turning to ATATGG, the binding signal is 1.19 fold enrichment (6-mer frequency, TF over GST control).
As to ACTTGG, the binding signal was 1.1 fold enrichment (6-mer frequency, TF over GST control).
As for CACATT, the binding signal is 1.06 fold enrichment (6-mer frequency, TF over GST control).
Consider TCCTGA, for which the binding signal was 1.25 fold enrichment (6-mer frequency, TF over GST control).

For a further assay, the target named is ETV1 (Homo sapiens, UniProt P50549 1-477). The assay is described as above. Conditions: protein: recombinant; tags: N-terminal GST; dsDNA, one strand shown. The method, boiled down:
as §1
For the sequence TTTGTG, the binding signal was 1.1 fold enrichment (6-mer frequency, TF over GST control).
In the case of AATTCA, the binding signal is 1.23 fold enrichment (6-mer frequency, TF over GST control).
Take TTGCTC: the binding signal is 1.21 fold enrichment (6-mer frequency, TF over GST control).
Turning to CTAAAC, the binding signal is 1.24 fold enrichment (6-mer frequency, TF over GST control).
On to TAGGCT, for which the binding signal is 1.08 fold enrichment (6-mer frequency, TF over GST control).
As to CCTCTG, the binding signal is 1.67 fold enrichment (6-mer frequency, TF over GST control).
In the case of TGTCTA, the binding signal was 1.24 fold enrichment (6-mer frequency, TF over GST control).
With TTCACC, the binding signal was 1.4 fold enrichment (6-mer frequency, TF over GST control).
Take ATCTAC: the binding signal was 1.26 fold enrichment (6-mer frequency, TF over GST control).
Consider CACTAT, for which the binding signal was 1.14 fold enrichment (6-mer frequency, TF over GST control).
As for TAATCC, the binding signal is 1.26 fold enrichment (6-mer frequency, TF over GST control).
Turning to AAAGAT, the binding signal was 1.27 fold enrichment (6-mer frequency, TF over GST control).
Consider CGTCTT, for which the binding signal was 1.48 fold enrichment (6-mer frequency, TF over GST control).
As to ACTGAA, the binding signal was 1.19 fold enrichment (6-mer frequency, TF over GST control).
On the same count and under the same terms, for CTCCGC the value was 1.56 fold enrichment (6-mer frequency, TF over GST control).
As for CAACTC, the binding signal was 1.18 fold enrichment (6-mer frequency, TF over GST control).
With TACAAT, the binding signal is 1.33 fold enrichment (6-mer frequency, TF over GST control).
Regarding CCATCT, the binding signal was 1.34 fold enrichment (6-mer frequency, TF over GST control).
On the same count and under the same terms, then TCCCCG, with 1.13 fold enrichment (6-mer frequency, TF over GST control); and ACTCTA, with 1.42 fold enrichment (6-mer frequency, TF over GST control).
For the sequence CCCTCC, the binding signal is 1.45 fold enrichment (6-mer frequency, TF over GST control).
In the case of ATATTC, the binding signal was 1.26 fold enrichment (6-mer frequency, TF over GST control).
On the same count and under the same terms, for CGCTTA the value was 1.24 fold enrichment (6-mer frequency, TF over GST control); for ACGTTA, 1.05 fold enrichment (6-mer frequency, TF over GST control).
As to GCCTTT, the binding signal was 1.34 fold enrichment (6-mer frequency, TF over GST control).
With TTCGAG, the binding signal is 1.37 fold enrichment (6-mer frequency, TF over GST control).
The same measure, in the same setting: then CTGAGC, with 1.15 fold enrichment (6-mer frequency, TF over GST control); and AATTCT, with 1.32 fold enrichment (6-mer frequency, TF over GST control).
For CCTGAA, the binding signal is 1.38 fold enrichment (6-mer frequency, TF over GST control).
Turning to TAACTT, the binding signal was 1.33 fold enrichment (6-mer frequency, TF over GST control).
In the case of CTCATC, the binding signal is 1.4 fold enrichment (6-mer frequency, TF over GST control).
On the same count and under the same terms, then TCTCAT, with 1.38 fold enrichment (6-mer frequency, TF over GST control); and TGATGA, with 1.27 fold enrichment (6-mer frequency, TF over GST control); and TTAAAT, with 1.16 fold enrichment (6-mer frequency, TF over GST control).
For the sequence TTTCAA, the binding signal was 1.33 fold enrichment (6-mer frequency, TF over GST control).
Still for that read-out and setting: then ATATGG, with 1.17 fold enrichment (6-mer frequency, TF over GST control); and ACTTGG, with 1.25 fold enrichment (6-mer frequency, TF over GST control); and CACATT, with 1.28 fold enrichment (6-mer frequency, TF over GST control).
In the case of TCCTGA, the binding signal was 1.49 fold enrichment (6-mer frequency, TF over GST control).
